Compound activity from PubChem BioAssay.
TNF necrop inh – blocks TNF-alpha induced death of Jurkat FADD-/- cells; Jurkat FADD-/- TNF necroptosis rescue, ATP luminescence, 24 h; 0 = TNF only, 100 = no-TNF cells; activation (protection from cell death), % at 10 µM; actives 0.068% (n = 220,000); AID 463075;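 active = activation, meaning protection from cell death, of at least 50% relative to plate controls; inactive = activation below 50%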;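 note: necroptosis triggered by 40 ng/mL TNF-alpha added together with compound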
HSV replic up – HSV replication enhancement; HSV replication augmentation in cells, fold increase; maximum fold increase; actives 0.005% (n = 220,000); AID 1956; in the data active = maximum fold increase above about 1.5; tested in PC3 cells
zVAD death inh – blocks zVAD induced death of L929 cells | AID 1377 | actives 0.38% (n = 220,000) | viability rescue, % at 10 µM | L929 zVAD necroptosis rescue, ATP luminescence, 24 h; with zVAD 60 µM;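 active = activation, scaled between plate controls, above about 75%, limit read from the data; inactive = activation under that limit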;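 note: 0% = zVAD with DMSO and 100% = DMSO alone without zVAD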
V-ATPase pH – alters yeast V-ATPase proton transport. S. cerevisiae, pHLuorin cytosolic pH fluorescence. response, % at 10 µM. actives 0.37% (n = 350,000). AID 504577; in the data active = response mostly above about 7.3%, no sharp cut-off; inactive = mostly below about 5.4%; note: actives read high
Wee1 degr inh – human Wee1 degradation inhibition, primary screen; P30291; HeLa Luc-Wee1K328M stability, luciferase luminescence; 100% = proteasome inhibitor MG132 effect; reporter increase, % at 5 µM; actives 1.2% (n = 220,000);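 active = activation above the mean of all tested compounds plus 3 SD, set per screening run, cut at about 8.8% in these data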;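 note: cells exposed to compound for 20 h before luminescence read; 0% = DMSO alone and 100% = MG132 at 30 µM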
Target sequence (P30291 whole entry K328M): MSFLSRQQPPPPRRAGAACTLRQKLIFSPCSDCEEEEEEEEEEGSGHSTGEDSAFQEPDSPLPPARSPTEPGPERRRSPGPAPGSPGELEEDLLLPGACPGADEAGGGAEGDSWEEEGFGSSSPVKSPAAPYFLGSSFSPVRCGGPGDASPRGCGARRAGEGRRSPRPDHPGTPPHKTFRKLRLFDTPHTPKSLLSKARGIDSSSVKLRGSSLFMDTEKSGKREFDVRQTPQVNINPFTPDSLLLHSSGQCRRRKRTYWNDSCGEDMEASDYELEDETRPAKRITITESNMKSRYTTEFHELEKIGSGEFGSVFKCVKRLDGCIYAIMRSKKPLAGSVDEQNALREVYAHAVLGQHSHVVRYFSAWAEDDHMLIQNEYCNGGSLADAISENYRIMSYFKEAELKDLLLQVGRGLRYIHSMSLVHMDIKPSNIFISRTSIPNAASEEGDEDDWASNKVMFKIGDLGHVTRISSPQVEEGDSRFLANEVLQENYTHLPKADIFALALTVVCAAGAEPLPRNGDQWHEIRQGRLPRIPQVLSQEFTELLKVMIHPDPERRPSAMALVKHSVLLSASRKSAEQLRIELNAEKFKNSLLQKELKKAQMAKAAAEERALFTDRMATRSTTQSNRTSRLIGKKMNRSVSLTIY
V-ATPase pH SP – modulates yeast V-ATPase proton transport; shares compounds with V-ATPase pH; S. cerevisiae pHLuorin cytosolic pH; response, % at 10 µM; actives 2% (n = 980); in the data active = response above about 24%;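 note: plate controls were vehicle wells for no effect and positive control wells for full effect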
Starred values were filed as active, the others as inactive; i = inactive; nt = no result shown. Hits are enriched below; roughly 1.4% of the tested compounds scored in any of these assays.

SMILES	TNF necrop inh	HSV replic up	zVAD death inh	V-ATPase pH	Wee1 degr inh	V-ATPase pH SP
O=C(NCc1ccccc1)c1ccc(CS(=O)(=O)Cc2ccccc2F)o1	1	i	3	-2	-3	nt
Cc1ccc(C2CC(c3ccc(Cl)cc3)=NNC2=O)cc1 (stereo not drawn)	0	i	0	1	-2	nt
Cc1cc(C(=O)OCC(=O)Nc2cccc(S(=O)(=O)N(C)C)c2)c(C)o1	-1	i	21	1	1	nt
CC1CC(C)CN(C(=O)c2cc(S(=O)(=O)N3CCCCC3)ccc2Cl)C1 (stereo not drawn)	nt	nt	nt	-1	nt	nt
COc1ccc([N+](=O)[O-])cc1NC(=O)CC(c1ccccc1)c1ccccc1	1	i	1	1	3	nt
Cc1ccc(-n2cc(-c3ccccc3)c3c(NN4CCOCC4)ncnc32)cc1	1	i	-1	3	3	nt
COc1ccc(C(=O)C2CCCN(C(=O)C3=CCCC3)C2)cc1OC (stereo not drawn)	1	i	5	10*	-3	-7
COc1ccc(CC(=O)Nc2nnc(SCC(=O)NCc3ccco3)s2)cc1OC	0	i	14	-5	-4	nt
c1ccc(-c2cc3cc4c(cc3cn2)OCO4)cc1	nt	nt	nt	-4	nt	nt
O=C1NC(=Nc2ccc(F)cc2)CS1	7	i	0	-1	-1	nt
Cc1ccc2[nH]c(=O)c(CN(Cc3ccccc3Cl)C(=O)N3CCOCC3)cc2c1	-6	i	0	16*	-1	-3
CC(=O)Nc1ccc(Nc2nc(C)c([N+](=O)[O-])c(Nc3ccccc3)n2)cc1	-2	i	2	-1	6	nt
Cc1n[nH]c(C)c1CS(=O)(=O)c1ccccc1	2	i	0	7.3*	0	1
COc1ccccc1C(=O)NCCC(=O)NCCC12CC3CC(CC(C3)C1)C2	nt	nt	nt	11*	nt	-6
Cc1cnc(C(=O)NCc2ccc(F)cc2)cn1	nt	nt	nt	3	nt	nt
CCN(C(=O)COc1ncnc2sccc12)c1ccccc1	14	i	1	1	0	nt
O=C(NCCC1=CCCCC1)c1cc2ccccc2oc1=O	1	i	0	10*	2	3
O=C(Nc1cccc(-c2csc(Nc3cccc(C(F)(F)F)c3)n2)c1)c1ccccc1	5	i	7	0	nt	nt
Cc1ccc2c(c1)C(c1ccccc1)N(C(=O)c1c(F)cccc1Cl)CC(=O)N2 (stereo not drawn)	nt	nt	nt	0	nt	nt
COc1ccc(C(=O)NCC(=O)Nc2cccc(S(=O)(=O)NCc3ccco3)c2)cc1OC	1	i	0	-2	-1	nt
CN(C)S(=O)(=O)N1CCC(Oc2cccc(C(=O)N3CCCCCC3)c2)CC1	nt	nt	nt	5	nt	nt
COCCn1c(=O)[nH]c2cc(C(=O)N3CCN(c4ccccc4OC)CC3)ccc2c1=O	0	i	0	10*	-3	0
COc1ccc(C(=O)Nc2cc(C)nn2-c2ccc(F)cc2)cc1	nt	nt	nt	11*	nt	-4
Cc1cc(C)c(C(=O)COC(=O)C2CCN(c3ccc(C(F)(F)F)cn3)CC2)c(C)c1	nt	nt	nt	8.6*	nt	0
CC1=C(C)CS(=O)N(c2ccc(S(N)(=O)=O)cc2)C1 (stereo not drawn)	-5	i	0	16	-1	nt
SMILES	TNF necrop inh	HSV replic up	zVAD death inh	V-ATPase pH	Wee1 degr inh	V-ATPase pH SP
COc1ccc(C(=O)N2CCC(C(=O)N3CCN(Cc4ccccc4)CC3)CC2)cc1	nt	nt	nt	-4	nt	nt
Cc1nc2c(-c3ccc(F)cc3)c(C)nn2c(C)c1CCC(=O)N1CCN(c2ccccc2)CC1	0	i	-1	12*	-2	2
Cc1ccc(C(=O)CCC(=O)N2CCN(c3ccccc3O)CC2)cc1	nt	nt	nt	11*	nt	-3
O=C(N[C@@H](Cc1ccccc1)C(=O)NCCc1c[nH]c2ccccc12)c1ccco1	nt	nt	nt	13*	nt	-1
CCC(=O)C1CCCN(C(=O)c2cccc(OC3CCN(S(C)(=O)=O)CC3)c2)C1 (stereo not drawn)	nt	nt	nt	12*	nt	-1
COC(=O)c1[nH]c2c(c1C)C(=O)CC(c1cc(OC)c(OC)c(OC)c1)C2 (stereo not drawn)	nt	nt	nt	-2	nt	nt
CCc1ccc(NC(=O)C2CCCN(S(=O)(=O)c3cnc[nH]3)C2)cc1 (stereo not drawn)	nt	nt	nt	11*	nt	0
O=C(O)c1ccc(-c2nnc(-c3ccc([N+](=O)[O-])cc3)o2)cc1	nt	nt	nt	9.4*	nt	2
COc1ccc(C(=O)CCC(=O)NC2=NCCS2)cc1	nt	nt	nt	2	nt	-3
O=C(CSc1nc(=O)n(CCCN2CCOCC2)c2c1CCCC2)Nc1ccc(F)cc1F	nt	nt	nt	6.0*	nt	-1
Cc1noc(C)c1C(=O)N1CCCC(C(=O)c2cccc(OC(C)C)c2)C1 (stereo not drawn)	0	i	0	13*	-2	1
Cc1ccc(NC(=O)CN(C)C(=O)c2ccccc2Cc2ccccc2)cc1	nt	nt	nt	0	nt	nt
Cc1ncsc1CCC(=O)N1CCCC(Nc2ccc(C(C)C)cc2)C1 (stereo not drawn)	nt	nt	nt	-5	nt	nt
O=C(O)c1ccc(CS(=O)(=O)Cc2ccccc2F)o1	1	i	nt	9.0*	-1	0
CCOc1ccccc1C(=O)N[C@H](C(=O)OCC(=O)Nc1nnc(-c2ccccc2)o1)C(C)C	nt	nt	nt	-1	nt	nt
COc1ccccc1-c1cc(C(=O)NCCc2ccccc2)no1	-6	i	1	13*	3	0
COc1ccc(/C=N/NC(=O)c2ccc(Br)cc2)c(OC)c1	-1	i	-1	-2	-2	nt
CC1CCN(S(=O)(=O)N2CCC(C(=O)NCCC3=CCCCC3)CC2)CC1	1	i	1	-3	2	nt
CCOC(=O)C1=C(C)NC(C)=C(C(=O)OCC)C1C(=O)OCC(=O)N1CCc2ccccc2C1	-4	i	0	12*	-2	-2
N/C(=N\OC(=O)Cc1ccccc1[N+](=O)[O-])c1cccc(Br)c1	0	i	-1	13*	0	-3
Cn1c(Cc2cccs2)nnc1SC/C=C/c1ccccc1	-1	i	1	2	0	nt
Cn1c2c(c(=O)n1-c1ccccc1)CSCC2	nt	nt	nt	8	nt	nt
CC(=O)Nc1cccc(C(=O)OC(C)C(=O)NC(=O)NC2CCCCC2)c1 (stereo not drawn)	nt	nt	nt	11*	nt	0
O=C(Nc1nccs1)c1cccc(NC(=O)C2CC2)c1	12	nt	6	1	3	nt
Cc1ccc(N(CC(=O)NCc2ccco2)C(=O)CCC(=O)Nc2nccs2)c(C)c1	nt	nt	nt	-4	nt	nt
SMILES	TNF necrop inh	HSV replic up	zVAD death inh	V-ATPase pH	Wee1 degr inh	V-ATPase pH SP
Cc1ccc(S(=O)(=O)N2CCN(c3ccccc3)CC2)cc1C(N)=O	0	i	1	9.8*	4	-1
O=C1CCN(S(=O)(=O)c2cccs2)c2ccc(C(F)(F)F)cc2N1	0	i	2	1	-2	nt
CC(C)(C)C(=O)Nc1nnc(SCC(=O)Nc2nccs2)s1	nt	nt	nt	1	nt	nt
CCCNC(=O)COC(=O)CCC(=O)c1ccc(F)cc1	0	i	0	-8	1	-1
O=C1NCCN/C1=C\C(=O)c1ccc(F)cc1	2	i	2	-2	2	3
O=C(NCCS(=O)(=O)NC1CCCCC1)c1ccc2c(c1)OCO2	nt	nt	nt	7.1*	nt	-2
CC(C)(C)c1cc(C(=O)N/N=C/c2cc3c(cc2Br)OCO3)n[nH]1	nt	nt	nt	11*	nt	6
CC(=O)N1c2ccc(S(=O)(=O)N(C)Cc3ccccc3)cc2CC1C (stereo not drawn)	nt	nt	nt	1	nt	nt
